molecular target: POU1 (OCT1 POU domain) (human, UniProt P14859 260-458); assay: EMSA-SELEX-seq; no BOB1; 20 mM Tris-HCl pH 7.6, 140 mM NaCl, 10% glycerol, 0.5 mM EDTA, 0.05% Triton X-100, 0.1 mg/mL BSA, 0.1 mg/mL poly(dI-dC), 5 mM DTT, room temperature, 20 min; high values mean tight binding; details: protein: recombinant; dsDNA, one strand shown
Summary of the method: (§1)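 Binding preference is reported as the percentage of sequenced 8-mers that match a motif pattern. Tagged POU-domain proteins were made in E. coli BL21, purified under denaturing conditions and renatured. A 30 ng portion was combined with 300 ng of a PCR-amplified double-stranded random 35-nt library, with or without 28 ng coactivator protein, in 20 μL Tris–HCl pH 7.6 binding buffer for 20 min at RT. Complex bands were excised from native 6% PAGE, eluted and PCR-amplified over four rounds before Illumina sequencing.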

POU1 (OCT1 POU domain), sequence (P14859 260-458): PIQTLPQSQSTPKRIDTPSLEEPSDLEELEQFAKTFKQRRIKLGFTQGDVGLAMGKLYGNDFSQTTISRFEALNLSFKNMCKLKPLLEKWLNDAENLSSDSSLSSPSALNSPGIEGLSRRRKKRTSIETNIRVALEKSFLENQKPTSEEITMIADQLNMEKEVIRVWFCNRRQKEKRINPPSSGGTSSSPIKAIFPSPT

Sequence	binding signal
ACCCAAAG	0.0198 % of ANNNNAAN 8-mers
ACGGCAAC	0.0141 % of ANNNNAAN 8-mers
AACTTAAT	0.0995 % of ANNNNAAN 8-mers
AGCTAAAT	0.0652 % of ANNNNAAN 8-mers
ATACCAAG	0.0252 % of ANNNNAAN 8-mers
AGCCAAAT	0.0858 % of ANNNNAAN 8-mers
AACCTAAT	0.0534 % of ANNNNAAN 8-mers
AGGAAAAG	0.1 % of ANNNNAAN 8-mers
AGGCGAAC	0.0183 % of ANNNNAAN 8-mers
ATCAGAAA	0.0446 % of ANNNNAAN 8-mers
ATAGTAAC	0.0282 % of ANNNNAAN 8-mers
AGGAGAAT	0.0789 % of ANNNNAAN 8-mers
ATGGTAAG	0.0984 % of ANNNNAAN 8-mers
AGAATAAT	0.203 % of ANNNNAAN 8-mers
AAGCGAAC	0.0221 % of ANNNNAAN 8-mers
ACTAGAAT	0.0473 % of ANNNNAAN 8-mers
AGTATAAA	0.0744 % of ANNNNAAN 8-mers
ATATGAAC	0.0389 % of ANNNNAAN 8-mers
AGCAAAAT	0.102 % of ANNNNAAN 8-mers
ACTGTAAA	0.0404 % of ANNNNAAN 8-mers

Sequence	binding signal
ACCTAAAT	0.0393 % of ANNNNAAN 8-mers
AAGTCAAG	0.0332 % of ANNNNAAN 8-mers
ATCTGAAG	0.0297 % of ANNNNAAN 8-mers
ATGGGAAT	0.117 % of ANNNNAAN 8-mers
ACGTGAAA	0.0374 % of ANNNNAAN 8-mers
AGATCAAC	0.0175 % of ANNNNAAN 8-mers
ATTTAAAT	2.83 % of ANNNNAAN 8-mers
AAGCGAAG	0.0271 % of ANNNNAAN 8-mers
ATCGCAAC	0.0126 % of ANNNNAAN 8-mers
ACGCGAAT	0.0389 % of ANNNNAAN 8-mers
AATCTAAA	0.107 % of ANNNNAAN 8-mers
ACAGAAAC	0.0278 % of ANNNNAAN 8-mers
ATCCCAAT	0.0317 % of ANNNNAAN 8-mers
AGACTAAC	0.0153 % of ANNNNAAN 8-mers
AGCGGAAA	0.0378 % of ANNNNAAN 8-mers
ATCCCAAG	0.0172 % of ANNNNAAN 8-mers
ACATCAAA	0.0374 % of ANNNNAAN 8-mers
AGGCGAAA	0.0389 % of ANNNNAAN 8-mers
AACGAAAG	0.0313 % of ANNNNAAN 8-mers

molecular target: T1, POU2 (OCT2 POU domain) (human, UniProt P09086 175-386); assay: as above; details: protein: recombinant; dsDNA, one strand shown
T1 sequence: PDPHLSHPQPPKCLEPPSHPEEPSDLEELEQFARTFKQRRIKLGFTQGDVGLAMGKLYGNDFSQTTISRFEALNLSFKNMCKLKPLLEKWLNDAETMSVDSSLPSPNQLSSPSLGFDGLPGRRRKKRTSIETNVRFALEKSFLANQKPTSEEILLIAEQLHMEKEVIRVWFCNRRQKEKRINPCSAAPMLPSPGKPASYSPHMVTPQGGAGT
Summary of the method: as §1

Sequence	binding signal
ACCCAAAG	0.0184 % of ANNNNAAN 8-mers
ACGGCAAC	0.0109 % of ANNNNAAN 8-mers
AACTTAAT	0.117 % of ANNNNAAN 8-mers
AGCTAAAT	0.0633 % of ANNNNAAN 8-mers
ATACCAAG	0.0334 % of ANNNNAAN 8-mers
AGCCAAAT	0.0702 % of ANNNNAAN 8-mers
AACCTAAT	0.0875 % of ANNNNAAN 8-mers
AGGAAAAG	0.08 % of ANNNNAAN 8-mers
AGGCGAAC	0.0247 % of ANNNNAAN 8-mers
ATCAGAAA	0.0529 % of ANNNNAAN 8-mers
ATAGTAAC	0.0414 % of ANNNNAAN 8-mers
AGGAGAAT	0.0771 % of ANNNNAAN 8-mers
ATGGTAAG	0.127 % of ANNNNAAN 8-mers
AGAATAAT	0.3 % of ANNNNAAN 8-mers
AAGCGAAC	0.0178 % of ANNNNAAN 8-mers
ACTAGAAT	0.061 % of ANNNNAAN 8-mers
AGTATAAA	0.08 % of ANNNNAAN 8-mers
ATATGAAC	0.0495 % of ANNNNAAN 8-mers
AGCAAAAT	0.0702 % of ANNNNAAN 8-mers
ACTGTAAA	0.042 % of ANNNNAAN 8-mers

Sequence	binding signal
ACCTAAAT	0.0489 % of ANNNNAAN 8-mers
AAGTCAAG	0.0403 % of ANNNNAAN 8-mers
ATCTGAAG	0.0409 % of ANNNNAAN 8-mers
ATGGGAAT	0.128 % of ANNNNAAN 8-mers
ACGTGAAA	0.0386 % of ANNNNAAN 8-mers
AGATCAAC	0.0207 % of ANNNNAAN 8-mers
ATTTAAAT	2.38 % of ANNNNAAN 8-mers
AAGCGAAG	0.027 % of ANNNNAAN 8-mers
ATCGCAAC	0.0173 % of ANNNNAAN 8-mers
ACGCGAAT	0.0512 % of ANNNNAAN 8-mers
AATCTAAA	0.129 % of ANNNNAAN 8-mers
ACAGAAAC	0.0259 % of ANNNNAAN 8-mers
ATCCCAAT	0.038 % of ANNNNAAN 8-mers
AGACTAAC	0.0207 % of ANNNNAAN 8-mers
AGCGGAAA	0.0472 % of ANNNNAAN 8-mers
ATCCCAAG	0.0167 % of ANNNNAAN 8-mers
ACATCAAA	0.0391 % of ANNNNAAN 8-mers
AGGCGAAA	0.0357 % of ANNNNAAN 8-mers
AACGAAAG	0.0328 % of ANNNNAAN 8-mers

From paper PMC10812921, “Transcriptional Coactivator BOB1 (OBF1, OCA-B) Modulates the Specificity of DNA Recognition by the POU-Domain Factors OCT1 and OCT2 in a Monomeric Configuration”
